Results taken from PubChem BioAssay.
The source made the active and inactive calls.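 How the source made its calls, unless noted: active means NADPH fluorescence slope more negative than the mean of all samples by about 3 SD, 99.7% confidence; inactive means the rest.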

Assays:
[1] = inhibitors of TNFa-induced NFkB p65 translocation, primary screen, imaging, HUVEC, MLSMR starter and 10KST1 sets (AID 438;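 active means inhibition above 20% together with a positive visual image hit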;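 further: compound added about 3h40 before a 20 min TNFalpha stimulation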;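 on inhibition: signal is the nuclear over cytoplasmic p65 intensity ratio per well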); conditions: HUVEC TNFa-induced p65 nuclear translocation; cell count: measured here: nuclei count (cytotoxicity indicator), at 2.08 µM; inhibition: at 2 µM, stronger effect = higher value, 0% TNFa-plus-vehicle, 100% no-TNFa wells
[2] = reduction of polyQ htt aggregates in cells – imaging, exon1htt(103Q)mCFP cells, high-content imaging, primary screen (AID 483;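 active means visual image review flags a hit and inhibition of aggregation exceeds 20%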;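 further: compound exposure lasted 3 days before fixation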;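 on nuclei count: percent of the per-plate median nuclei count of sample wells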); conditions: exon1htt(103Q)mCFP cell line, aggregate imaging, at 2 µM; inhibition of aggregation: stronger effect = higher value; nuclei count: measured here: cell count, toxicity
[3] = endothelial E-selectin expression blockers – imaging, HUVEC, immunofluorescence, MLSMR starter and 10KST1 sets, primary screen (AID 487;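 active means visually confirmed hit in the image check and inhibition above 20%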;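 on inhibition: signal is fraction of cell area covered by stained E-selectin grains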;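 on nuclei count: 100% = median nuclei count of all wells on the same plate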); conditions: HUVEC TNFalpha-induced E-selectin immunofluorescence imaging, at 2 µM; inhibition: stronger effect = higher value; nuclei count: measured here: cell number, toxicity
[4] = target: Voltage-gated potassium channel subunit beta-2 (Rattus norvegicus) (UniProt P62483); assay: inhibitors of rat Kvbeta2 reductase activity – biochemical, NADPH fluorescence, primary screen (AID 622;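 active means fluorescence slope higher than the sample average by over 3 SD, cut at about -0.22 in these data, passing the limit was not always enough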;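 further: slope of raw intensity against log time taken from 70 to 1610 s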); conditions: recombinant KvBeta, 4-cyanobenzaldehyde reduction, at 10 µM, stronger effect = higher value
[5] = target: Voltage-gated potassium channel subunit beta-2 (Rattus norvegicus) (UniProt P62483); assay: enhancers of rat Kvbeta2 NADPH turnover – biochemical, NADPH fluorescence, primary screen (AID 623); conditions: Recombinant KvBeta, NADPH fluorescence decrease slope, 10 min; at 10 µM; stronger effect = lower value;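 further: fluorescence intensity change per second fitted from 20 to 320 s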
[6] = target: Alpha-2C adrenergic receptor (Homo sapiens) (UniProt P18825); assay: compounds altering alpha2C-coupled GIRK flux – cell-based, HEK293 alpha2C/GIRK1/2, thallium flux, primary screen (AID 624;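 active means fluorescence slope after compound addition differing from the mean of all screened samples at 99.7% confidence, in either direction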;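 further: slope of fluorescence ratio to pre-addition baseline per second over 15 to 24 s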); conditions: thallium flux BTC fluorescence, at 10 µM, actives lie on both sides
[7] = blockers of RIG-like receptor reporter activation – cell-based, Sendai virus stimulus, luciferase, 10K MLSCN set, TLR/RLR signaling modifier project, primary screen (AID 602276;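 active means inhibition at or above 50% at 10 µM; inactive means inhibition below 50%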;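 further: firefly luciferase from ISG56 promoter only with Renilla not read in this screen; 0% = Sendai virus plus DMSO and 100% = medium plus DMSO without virus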); conditions: HEK293 RL24 IRF3 luciferase reporter, at 10 µM, stronger effect = higher value
[8] = TLR3 IRF3 reporter activation blockers – cell-based, poly I:C stimulus, luciferase, 10K MLSCN set, primary screen (AID 602277;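 active means inhibition of the reporter signal at or above 50%; inactive means inhibition below 50%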); conditions: HEK293-TLR3 RL24 IRF3 luciferase reporter, at 10 µM, stronger effect = higher value

Voltage-gated potassium channel subunit beta-2 (Rattus norvegicus), sequence (P62483 whole entry, looked up): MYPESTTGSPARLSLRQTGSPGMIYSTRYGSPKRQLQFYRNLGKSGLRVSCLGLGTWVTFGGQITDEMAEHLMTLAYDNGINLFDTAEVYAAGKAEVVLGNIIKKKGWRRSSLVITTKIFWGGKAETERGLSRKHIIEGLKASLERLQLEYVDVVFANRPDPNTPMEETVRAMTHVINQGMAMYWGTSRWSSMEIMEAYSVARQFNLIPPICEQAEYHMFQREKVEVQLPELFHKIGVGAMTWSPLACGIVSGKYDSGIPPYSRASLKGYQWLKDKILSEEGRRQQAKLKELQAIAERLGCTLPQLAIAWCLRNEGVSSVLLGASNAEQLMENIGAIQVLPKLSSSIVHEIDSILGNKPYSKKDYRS
Alpha-2C adrenergic receptor (Homo sapiens), sequence (P18825 whole entry, looked up): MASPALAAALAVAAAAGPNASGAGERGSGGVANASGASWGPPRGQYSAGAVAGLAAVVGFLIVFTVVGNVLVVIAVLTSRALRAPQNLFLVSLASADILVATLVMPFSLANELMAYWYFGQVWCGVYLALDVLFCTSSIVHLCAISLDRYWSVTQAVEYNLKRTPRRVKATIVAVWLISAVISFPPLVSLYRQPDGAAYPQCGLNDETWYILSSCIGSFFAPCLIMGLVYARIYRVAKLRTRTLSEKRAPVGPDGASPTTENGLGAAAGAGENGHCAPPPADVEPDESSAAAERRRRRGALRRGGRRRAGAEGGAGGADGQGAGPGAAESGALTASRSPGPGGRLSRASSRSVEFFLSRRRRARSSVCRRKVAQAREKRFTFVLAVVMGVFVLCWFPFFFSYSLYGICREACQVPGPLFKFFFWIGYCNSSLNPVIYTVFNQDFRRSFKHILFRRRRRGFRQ

| Structure (SMILES) | cell count [1] | inhibition [1] | inhibition of aggregation [2] | nuclei count [2] [%] | inhibition [3] | nuclei count [3] [%] | fluorescence slope [4] | NADPH fluorescence slope [5] | slope [6] | inhibition [7] | inhibition [8] |
| --- | --- | --- | --- | --- | --- | --- | --- | --- | --- | --- | --- |
| CCC1(NC(C)=O)CC2CC1CC2NC(C)=O (centres undefined) | 340 | -1.4% (inactive) | -4.3% (inactive) | 100 | -37.4% (inactive) | 103 | -0.614 (inactive) | -1.3e-05 (inactive) | 0.00321 (inactive) | 1.63% (inactive) | 3.3% (inactive) |
| CCOc1ccc(OCc2cccc(C(=O)N3CCCC3)c2)cc1 | 488 | 0% (inactive) | -4.9% (inactive) | 103 | 3.3% (inactive) | 106 | -0.423 (inactive) | -3.1e-05 (inactive) | 0.00502 (inactive) | -43% (inactive) | -105% (inactive) |
| O=C(c1ccccc1-c1ccccc1)N1CCN(c2ccccn2)CC1 | 384 | 7.8% (inactive) | -81.8% (inactive) | 17.3 | -93.4% (inactive) | 102 | -0.5 (inactive) | -3.6e-05 (inactive) | 0.00494 (inactive) | 43.1% (inactive) | 26.8% (inactive) |
| CSc1nc2c(c(=O)n1C)SC(C)C2 (centres undefined) | 612 | 8.7% (inactive) | -10.1% (inactive) | 111 | -32.9% (inactive) | 115 | -0.567 (inactive) | -4.8e-05 (inactive) | 0.00545 (inactive) | 4.05% (inactive) | 31.4% (inactive) |
| CCc1nc(NCCCN2CCOCC2)c2oc3ccccc3c2n1 | 573 | -4.4% (inactive) | -12.6% (inactive) | 106 | -55.2% (inactive) | 103 | -0.465 (inactive) | -3.3e-05 (inactive) | 0.00535 (inactive) | 17.6% (inactive) | 25.2% (inactive) |
| COc1ccc(C(C)=O)c(OC(=O)c2ccc(OC)c(OC)c2)c1 | 372 | -0.3% (inactive) | 3.6% (inactive) | 88.8 | -76% (inactive) | 100 | -0.376 (inactive) | 8.8e-06 (inactive) | 0.00658 (inactive) | 13.2% (inactive) | 22.8% (inactive) |
| Nn1c(SCC(=O)NC2CCCCC2)nnc1C1CC1 | 433 | -28.7% (inactive) | 7.4% (inactive) | 95.6 | -36.9% (inactive) | 117 | -0.466 (inactive) | 4.6e-05 (inactive) | 0.00622 (inactive) | 4.49% (inactive) | 16.1% (inactive) |
| CC(C(=O)Nc1ccccc1-c1ccccc1)N1CCOCC1 (centres undefined) | 555 | -17.7% (inactive) | 5.4% (inactive) | 89.4 | -27.4% (inactive) | 127 | -0.527 (inactive) | -6.7e-05 (inactive) | 0.00481 (inactive) | 3.12% (inactive) | 86.4% (active) |
| CC1NC(=O)NC1CCCCCC(=O)NCCc1ccccc1 (centres undefined) | 391 | 7.3% (inactive) | 7.5% (inactive) | 110 | -86.2% (inactive) | 113 | -0.441 (inactive) | -1.4e-05 (inactive) | 0.006 (inactive) | 5.75% (inactive) | 15.3% (inactive) |
| CCc1c(C)c2ccc(OCC(=O)OC)cc2oc1=O | 342 | 2.2% (inactive) | 9.8% (inactive) | 78.5 | 32.2% (inactive) | 97.7 | -0.165 (inactive) | -1.1e-05 (inactive) | 0.00537 (inactive) | 12.5% (inactive) | 18.6% (inactive) |
| COCCn1c(=N)c(C(=O)NCCc2ccccc2)cc2c(=O)n3cccc(C)c3nc21 | 388 | 4.3% (inactive) | -22.7% (inactive) | 102 | -75.7% (inactive) | 117 | -0.0609 (inactive) | 4.2e-06 (inactive) | 0.00428 (inactive) | 9.73% (inactive) | 35.4% (inactive) |
| CC1(C)CC(=O)c2cnc(NC(=O)Cc3ccc(Cl)cc3)nc2C1 | 382 | -0.3% (inactive) | -0.3% (inactive) | 97.2 | -20.1% (inactive) | 115 | -0.485 (inactive) | -4.8e-05 (inactive) | 0.00659 (inactive) | -25% (inactive) | 18.3% (inactive) |
| O=C(Nc1ccc(CN2CCOCC2)cc1)c1cc2ccccn2n1 | 579 | 0% (inactive) | -6.8% (inactive) | 99.9 | 8.4% (inactive) | 108 | -0.596 (inactive) | -1.7e-05 (inactive) | 0.00566 (inactive) | 45.9% (inactive) | 12% (inactive) |
| COc1ccc(NC(=O)CSc2nnc(Cc3cccn3C)n2-c2ccc(F)cc2)cc1 | 576 | 1.1% (inactive) | -14.5% (inactive) | 23.2 | -72.7% (inactive) | 112 | -0.577 (inactive) | 1.2e-05 (inactive) | 0.00735 (inactive) | 15% (inactive) | 18.7% (inactive) |
